# Test results reported in PubChem BioAssay (EPA / NIEHS).
# Records with an inconclusive call do not appear. Activity calls are given as the source filed them. Rule for the calls, unless noted: active = hit-call score of the fitted dose curve at least 0.9, where 1 is the maximum; inactive = score below 0.9.
# How the values were obtained:
# [1] = target: Bile acid receptor (Homo sapiens) (UniProt Q96RI1); assay: OT_FXR_FXRSRC1_0480: Odyssey Thera (OT) 8-hour HEK293T Protein-Complementation Assay for Farnesoid X receptor/SRC-1 Co-activator (AID 2283383; active = hit-call score of the fitted dose curve at least 0.9, where 1 is the maximum)
# In short: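 HEK293T protein-fragment complementation assay: FXR and SRC-1 coactivator are fused to reporter fragments, and their interaction restores a fluorescent reporter. Readout was taken 8 h after dosing, with gain of signal fit relative to DMSO.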
# [2] = target: Bile acid receptor (Homo sapiens) (UniProt Q96RI1); assay: OT_FXR_FXRSRC1_1440: Odyssey Thera (OT) 24-hour HEK293T Protein-Complementation Assay for Farnesoid X receptor/SRC-1 Co-activator (AID 2283384; active = hit-call score of the fitted dose curve at least 0.9, where 1 is the maximum)
# In short: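 HEK293T cells, 24 h after chemical dosing. FXR–SRC-1 coactivator interaction read as fluorescence from protein-fragment complementation of a split reporter. Gain of signal fitted against DMSO baseline.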
# [3] = CCTE_Deisenroth_AIME_384WELL_CTox_Inactive: Cytotoxicity Assessment (CTOX) in CCTE's 384-well Estrogen Receptor Transactivation Assay without AIME metabolic competence (metabolism negative), Deisenroth Lab (AID 2284039; active = hit-call score of the fitted dose curve at least 0.9, where 1 is the maximum;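 note: cell viability via live-cell protease substrate cleaved to fluorescent probe; cells exposed 24 h to medium preincubated 2 h with alginate-water beads without S9; loss of fluorescence signal means loss of viability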)
# In short: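 Fluorescent protease-substrate viability readout after 24 h exposure of VM7Luc4E2 cells to conditioned medium. Chemicals (0.002–200 uM) first sat 2 h over alginate-water beads, no S9. Data fitted bidirectionally, loss of signal meaning viability loss.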
# [4] = BSK_BT_Bcell_Proliferation: Viability Assessment in the BioMAP Diversity Plus: BT Assay for B cell Proliferation (AID 2284227); settings: primary human B cells with PBMC
# In short: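 Human B cell/PBMC co-culture; test chemical added; 72 h; TCA fix (10%), 0.1% SRB stain, A560 for total protein as a proliferation read-out; positive-direction fit vs DMSO baseline.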
# [5] = read-out: Interleukin 6 (IL6), IL6 (gene 3569); assay: BSK_BT_xIL6: BioMAP Diversity Plus: BT Assay for Interleukin 6 (IL6) Biomarker Activity (AID 2284228); settings: primary human B cells with PBMC
# In short: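 Human B cell/PBMC co-culture; secreted IL-6 quantified by Luminex xMAP 24 h after chemical dosing, fitted relative to DMSO. Parallel PBMC viability by Alamar Blue after 1 h pretreatment, 20 ng/mL SEB and TSST-1, 90 h incubation.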
# [6] = read-out: Interleukin 17A (IL17A), IL17A (gene 3605); assay: BSK_BT_xIL17A: BioMAP Diversity Plus: BT Assay for Interleukin 17A (IL17A) Biomarker Activity (AID 2284229); settings: primary human B cells with PBMC
# In short: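 Co-culture of human B cells and PBMC, dosed for 24 h in 96-well format. Secreted IL-17A measured with Luminex xMAP; gain-direction fitting against DMSO as baseline.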
# [7] = read-out: Tumor necrosis factor (Homo sapiens) (UniProt P01375); assay: BSK_BT_xTNFa: BioMAP Diversity Plus: BT Assay for Tumor necrosis factor alpha (TNF-alpha) Biomarker Activity (AID 2284230); settings: primary human B cells with PBMC
# In short: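 Read-out: Luminex xMAP quantitation of secreted TNF-alpha from a B cell/PBMC co-culture 24 h after compound addition. Signal analysed relative to DMSO vehicle, positive fitting direction.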
# [8] = read-out: Vascular cell adhesion molecule 1 (VCAM1), VCAM1 (gene 7412); assay: BSK_MyoF_VCAM1: BioMAP Diversity Plus: MyoF Assay for Vascular cell adhesion molecule 1 (VCAM1) Biomarker Activity (AID 2284231); settings: primary human lung fibroblasts
# In short: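 Primary human lung fibroblasts (BioMAP MyoF system) dosed with chemical, VCAM-1 measured by ELISA 24 hours later. Fitted in the positive direction against DMSO; parallel SRB staining assessed cytotoxicity.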
# [9] = read-out: Collagen I, COL1A1 (gene 1277); assay: BSK_MyoF_CollagenI: BioMAP Diversity Plus: MyoF Assay for Collagen I Biomarker Activity (AID 2284238); settings: primary human lung fibroblasts
# In short: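 Primary human lung fibroblasts (MyoF system) treated 24 h; Collagen I quantified by ELISA and fitted in positive direction against DMSO. Parallel SRB total-protein staining assessed overt cytotoxicity.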
# [10] = read-out: Collagen III, COL3A1 (gene 1281); assay: BSK_MyoF_CollagenIII: BioMAP Diversity Plus: MyoF Assay for Collagen III Biomarker Activity (AID 2284239); settings: primary human lung fibroblasts
# In short: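 Primary human lung fibroblasts (BioMAP MyoF system) exposed 24 h. Collagen III measured by ELISA; positive-direction fit relative to DMSO.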
# [11] = read-out: Actin alpha 1 (ACTA1), ACTA1 (gene 58); assay: BSK_MyoF_ACTA1: BioMAP Diversity Plus: MyoF Assay for Actin alpha 1 (ACTA1) Biomarker Activity (AID 2284244); settings: primary human lung fibroblasts
# In short: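 Human lung fibroblast (MyoF system) cultures dosed with test chemical; alpha-SMA measured by ELISA 24 h after dosing, normalized to DMSO control. Cytotoxicity tracked in parallel cultures by SRB total-protein staining.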
# [12] = read-out: Interleukin 2 (IL2), IL2 (gene 3558); assay: BSK_BT_xIL2: BioMAP Diversity Plus: BT Assay for Interleukin 2 (IL2) Biomarker Activity (AID 2284245); settings: primary human B cells with PBMC
# In short: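 Human B cell plus PBMC co-culture, 24 h after chemical dosing; secreted IL-2 quantified by Luminex xMAP multiplex, fitted for signal gain against DMSO baseline.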
# [13] = read-out: Basic fibroblast growth factor (bFGF), FGF2 (gene 2247); assay: BSK_MyoF_bFGF: BioMAP Diversity Plus: MyoF Assay for Basic fibroblast growth factor (bFGF) Biomarker Activity (AID 2284246); settings: primary human lung fibroblasts
# In short: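 Human lung fibroblast cultures were dosed and measured 24 h later in 96-well format. bFGF biomarker levels quantified by ELISA, with activity fitted in the positive direction against DMSO.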
# [14] = read-out: Collagen IV, COL4A1 (gene 1282); assay: BSK_MyoF_CollagenIV: BioMAP Diversity Plus: MyoF Assay for Collagen IV Biomarker Activity (AID 2284247); settings: primary human lung fibroblasts
# In short: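 Primary human lung fibroblasts (MyoF system) dosed 24 h; Collagen IV measured by ELISA. Activity fitted in positive direction against DMSO; cytotoxicity tracked by SRB total-protein staining in parallel cultures.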
# [15] = read-out: Plasminogen activator inhibitor-1 (PAI1), SERPINE1 (gene 5054); assay: BSK_MyoF_PAI1: BioMAP Diversity Plus: MyoF Assay for Plasminogen activator inhibitor-1 (PAI1) Biomarker Activity (AID 2284256); settings: primary human lung fibroblasts;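 note: PAI-1 read 24 h after compound addition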
# In short: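 Primary human lung fibroblasts treated with chemical for 24 h; PAI-1 levels quantified by ELISA relative to DMSO. Cytotoxicity was assessed in parallel cultures by SRB total-protein staining (0.1% SRB after 10% TCA fixation, 560 nm).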
# [16] = read-out: Decorin, DCN (gene 1634); assay: BSK_MyoF_Decorin: BioMAP Diversity Plus: MyoF Assay for Decorin Biomarker Activity (AID 2284265); settings: primary human lung fibroblasts
# In short: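 Human lung fibroblast cultures were dosed for 24 h, and decorin was then measured by ELISA. Parallel cultures were stained with sulforhodamine B for total protein as a cytotoxicity check. Gain of signal was fitted relative to DMSO.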
# [17] = BSK_MyoF_SRB: Viability Assessment in the BioMAP Diversity Plus: MyoF Assay (AID 2284267); settings: primary human lung fibroblasts;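 note: total protein by SRB absorbance in parallel cultures as cytotoxicity measure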
# In short: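 Human lung fibroblasts, 24 h after chemical dosing; total protein measured by 0.1% sulforhodamine B staining after 10% TCA fixation, read at 560 nm, fitted relative to DMSO baseline.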
# [18] = read-out: Matrix Metallopeptidase 1 (MMP1), MMP1 (gene 4312); assay: BSK_MyoF_MMP1: BioMAP Diversity Plus: MyoF Assay for Matrix Metallopeptidase 1 (MMP1) Biomarker Activity (AID 2284268); settings: primary human lung fibroblasts
# In short: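 Human lung fibroblast primary cells; MMP1 measured by ELISA 24 h after dosing, fitted in the positive direction relative to DMSO. Parallel SRB staining (0.1%, after 10% TCA fixation, 560 nm) assesses overt cytotoxicity.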
# [19] = read-out: TIMP metallopeptidase inhibitor 1 (TIMP1), TIMP1 (gene 7076); assay: BSK_MyoF_TIMP1: BioMAP Diversity Plus: MyoF Assay for TIMP metallopeptidase inhibitor 1 (TIMP1) Biomarker Activity (AID 2284269); settings: primary human lung fibroblasts
# In short: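 ELISA read-out of TIMP-1 from primary human lung fibroblast cultures 24 h after compound dosing; gain of signal relative to DMSO vehicle baseline defines activity.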
# [20] = target: human Phosphodiesterase 10 (PDE10), PDE10A (gene 10846) (UniProt Q9Y233); assay: NVS_ENZ_hPDE10: NovaScreen (NVS) Enzymatic Assay for human Phosphodiesterase 10 (PDE10) (AID 2283195; active = hit-call score of the fitted dose curve at least 0.9, where 1 is the maximum)
# In short: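 Fluorescence/mobility-shift readout of PDE10A enzyme activity, taken 1 h post-dosing. Primary screen in duplicate at 25 uM; actives (e.g. ≥30% inhibition) retested as singleton concentration-response, top concentration 50 uM.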
# human Phosphodiesterase 10 (PDE10), PDE10A (gene 10846), sequence (Q9Y233 whole entry, looked up): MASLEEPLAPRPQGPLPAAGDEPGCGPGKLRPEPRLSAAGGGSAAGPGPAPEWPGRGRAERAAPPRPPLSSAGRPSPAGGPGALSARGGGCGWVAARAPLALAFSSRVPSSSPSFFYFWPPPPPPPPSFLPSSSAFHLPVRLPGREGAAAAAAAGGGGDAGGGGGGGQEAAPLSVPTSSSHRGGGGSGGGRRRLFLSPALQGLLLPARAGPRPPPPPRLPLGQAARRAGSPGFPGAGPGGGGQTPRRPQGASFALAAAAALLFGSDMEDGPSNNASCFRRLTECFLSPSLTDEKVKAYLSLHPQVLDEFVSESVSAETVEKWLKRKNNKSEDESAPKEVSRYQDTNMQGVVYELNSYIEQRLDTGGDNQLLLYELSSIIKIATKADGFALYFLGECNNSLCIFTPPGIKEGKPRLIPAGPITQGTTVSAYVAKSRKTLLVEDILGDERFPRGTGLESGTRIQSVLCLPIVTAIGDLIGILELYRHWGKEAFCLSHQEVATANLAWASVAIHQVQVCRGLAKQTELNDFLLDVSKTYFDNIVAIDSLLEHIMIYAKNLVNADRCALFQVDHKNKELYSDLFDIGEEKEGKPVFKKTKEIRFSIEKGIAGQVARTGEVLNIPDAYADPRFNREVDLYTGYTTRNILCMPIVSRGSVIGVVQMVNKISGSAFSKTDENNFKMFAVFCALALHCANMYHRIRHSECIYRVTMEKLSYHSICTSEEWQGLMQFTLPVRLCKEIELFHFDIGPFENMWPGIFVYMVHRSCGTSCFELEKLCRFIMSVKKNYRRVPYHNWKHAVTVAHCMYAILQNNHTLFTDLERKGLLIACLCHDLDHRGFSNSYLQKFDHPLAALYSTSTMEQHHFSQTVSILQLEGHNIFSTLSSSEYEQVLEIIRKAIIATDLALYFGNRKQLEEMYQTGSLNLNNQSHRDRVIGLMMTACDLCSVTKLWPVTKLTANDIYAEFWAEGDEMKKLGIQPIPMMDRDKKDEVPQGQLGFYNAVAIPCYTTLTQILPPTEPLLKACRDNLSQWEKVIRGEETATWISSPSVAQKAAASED
# Bile acid receptor (Homo sapiens), sequence (Q96RI1 whole entry, looked up, the tested form may be a part): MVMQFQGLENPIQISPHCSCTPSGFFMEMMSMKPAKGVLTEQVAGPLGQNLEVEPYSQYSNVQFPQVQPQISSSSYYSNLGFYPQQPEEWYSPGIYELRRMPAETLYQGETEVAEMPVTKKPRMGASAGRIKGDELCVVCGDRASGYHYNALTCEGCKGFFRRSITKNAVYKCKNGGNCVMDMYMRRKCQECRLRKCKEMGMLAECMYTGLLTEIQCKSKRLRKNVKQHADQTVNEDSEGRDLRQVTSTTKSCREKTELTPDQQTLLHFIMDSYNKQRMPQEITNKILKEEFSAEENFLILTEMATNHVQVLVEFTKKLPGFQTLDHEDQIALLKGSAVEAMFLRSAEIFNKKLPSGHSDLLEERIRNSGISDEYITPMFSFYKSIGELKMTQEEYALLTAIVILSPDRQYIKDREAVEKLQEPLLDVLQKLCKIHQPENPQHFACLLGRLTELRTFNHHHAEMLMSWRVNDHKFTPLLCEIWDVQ
# Tumor necrosis factor (Homo sapiens), sequence (P01375 whole entry, looked up): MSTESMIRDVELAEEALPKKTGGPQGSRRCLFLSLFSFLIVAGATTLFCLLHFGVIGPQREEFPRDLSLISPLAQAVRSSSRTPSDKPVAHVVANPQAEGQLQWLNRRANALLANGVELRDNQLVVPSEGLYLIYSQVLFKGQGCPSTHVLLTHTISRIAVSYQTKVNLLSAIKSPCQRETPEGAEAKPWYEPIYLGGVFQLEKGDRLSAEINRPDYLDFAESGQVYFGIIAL
smiles,measurement,setting,value
CCOC(=O)CC(=O)OCC,outcome,[1],inactive
O=C1NC(=O)C2CC=CCC12 (configuration not stated),outcome,[2],inactive
CCCCOC(=O)COc1ccc(Cl)cc1Cl,outcome,[1],inactive
same,outcome,[3],inactive
CCCCCCC1CCC(=O)O1 (configuration not stated),outcome,[3],inactive
Sc1nc2ccccc2s1,outcome,[2],inactive
same,outcome,[4],inactive
same,outcome,[5],inactive
same,outcome,[6],inactive
same,outcome,[7],inactive
same,outcome,[8],inactive
same,outcome,[9],inactive
same,outcome,[10],inactive
same,outcome,[11],inactive
same,outcome,[12],inactive
same,outcome,[13],inactive
same,outcome,[14],inactive
same,outcome,[15],inactive
same,outcome,[16],inactive
same,outcome,[17],inactive
same,outcome,[18],inactive
same,outcome,[19],inactive
CCC(C)=NO,outcome,[3],inactive
CCCCCC1CCCC(=O)O1 (configuration not stated),outcome,[20],inactive
CC(C)CC(=O)O,outcome,[20],inactive
CC(C)CC(=O)CC(C)CC(C)C (configuration not stated),outcome,[20],inactive
same,outcome,[4],inactive
same,outcome,[5],inactive
same,outcome,[6],inactive
same,outcome,[7],inactive
same,outcome,[8],inactive
same,outcome,[9],inactive
same,outcome,[10],inactive
same,outcome,[11],inactive
same,outcome,[12],inactive
same,outcome,[13],inactive
same,outcome,[14],inactive
same,outcome,[15],inactive
same,outcome,[16],inactive
same,outcome,[17],inactive
same,outcome,[18],inactive
same,outcome,[19],inactive
COC(=O)[C@]1(C)CCC[C@@]2(C)[C@H]1CC=C1C=C(C(C)C)CC[C@@H]12,AC50,[1],12.7 µM (active)
same,AC50,[2],12.8 µM (active)
same,outcome,[3],inactive
COC(=O)/C=C\C(=O)OC,outcome,[20],inactive
same,outcome,[4],inactive
same,AC50,[5],14.5 µM (active)
same,outcome,[6],inactive
same,outcome,[7],inactive
same,outcome,[8],inactive
same,outcome,[9],inactive
same,outcome,[10],inactive
same,outcome,[11],inactive
same,AC50,[12],12.8 µM (active)
same,outcome,[13],inactive
same,outcome,[14],inactive
same,outcome,[15],inactive
same,outcome,[16],inactive
same,outcome,[17],inactive
same,outcome,[18],inactive
same,outcome,[19],inactive
O=C(Oc1ccccc1)c1ccccc1,AC50,[1],45.2 µM (active)
same,outcome,[2],inactive
CC(=O)CCc1ccccc1,outcome,[20],inactive
CCCOCCC,outcome,[20],inactive
CN(C)c1ccc(C(c2ccccc2)c2ccc(N(C)C)cc2)cc1,AC50,[4],29 µM (active)
same,AC50,[5],14.6 µM (active)
same,AC50,[6],20 µM (active)
same,AC50,[7],33.1 µM (active)
same,outcome,[8],inactive
same,outcome,[9],inactive
same,outcome,[10],inactive
same,AC50,[11],32.7 µM (active)
same,AC50,[12],34.3 µM (active)
same,outcome,[13],inactive
same,AC50,[14],11.9 µM (active)
same,outcome,[15],inactive
same,outcome,[16],inactive
same,outcome,[17],inactive
same,outcome,[18],inactive
same,outcome,[19],inactive
CC/C=C\CCO,outcome,[2],inactive
same,outcome,[3],inactive
CCC(C)(CCC(C)C)C(=O)O (configuration not stated),outcome,[3],inactive
Cc1cccnc1,outcome,[4],inactive
same,outcome,[5],inactive
same,outcome,[6],inactive
same,outcome,[7],inactive
same,outcome,[8],inactive
same,outcome,[9],inactive
same,outcome,[10],inactive
same,outcome,[11],inactive
same,outcome,[12],inactive
same,outcome,[13],inactive
same,outcome,[14],inactive
same,outcome,[15],inactive
same,outcome,[16],inactive
same,outcome,[17],inactive
same,outcome,[18],inactive
same,outcome,[19],inactive
CCO[Si](CCCN)(OCC)OCC,outcome,[2],inactive
